Test [1] addresses Luciferin 4-monooxygenase (Photinus pyralis) (UniProt P08659). The experiment in a line: qHTS assay to identify small molecule inhibitors of firefly luciferase (AID 1224835). Further: nearly all actives have a fitted effect of over 25% in size. The method, boiled down:
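Biochemical qHTS: compounds run as interplate titrations against purified firefly enzyme, with D-luciferin and ATP each at its KM concentration. Light output recorded by CCD imaging.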

Test [2] is described as follows: qHTS assay to identify small molecule agonists of the constitutive androstane receptor (CAR) signaling pathway - cell viability counter screen (AID 1224836). Further: nearly all actives have a fitted effect of over 45% in size. The method, boiled down: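 23 h treatment, 37 C, 5% CO2. Cell line: HepG2 stably expressing hCAR with a CYP2B6-2.2kb construct. Co-treatment: PK11195, 0.75 uM final. Read-out: CellTiter-Fluor fluorescence intensity.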

The nature of test [3]: qHTS assay to identify small molecule antagonists of the constitutive androstane receptor (CAR) signaling pathway - cell viability counter screen (AID 1224837). Further: nearly all actives have a fitted effect of over 45% in size. The gist of the method: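 HepG2 cells stably expressing hCAR and a CYP2B6-2.2kb reporter were plated and pre-incubated 4 hr at 37 C/5% CO2, then given compounds at 15 concentrations plus 50 nM CITCO (final). After 23 hr, viability was read by CellTiter-Fluor fluorescence.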

Test [4] deals with Nuclear receptor subfamily 1 group I member 3 (Homo sapiens) (UniProt Q14994). Description: qHTS assay to identify small molecule antagonists of the constitutive androstane receptor (CAR) signaling pathway (AID 1224838). Further: nearly all actives have a fitted effect of over 40% in size. The gist of the method: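 HepG2 cells stably co-transfected with hCAR and a CYP2B6-2.2kb luciferase reporter were seeded 4 h before compound addition at 15 concentrations. Cells were stimulated with 50 nM CITCO (final) for 24 h at 37 C; luciferase luminescence was then read.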
Chain of Nuclear receptor subfamily 1 group I member 3 (Homo sapiens) (Q14994 whole entry, looked up): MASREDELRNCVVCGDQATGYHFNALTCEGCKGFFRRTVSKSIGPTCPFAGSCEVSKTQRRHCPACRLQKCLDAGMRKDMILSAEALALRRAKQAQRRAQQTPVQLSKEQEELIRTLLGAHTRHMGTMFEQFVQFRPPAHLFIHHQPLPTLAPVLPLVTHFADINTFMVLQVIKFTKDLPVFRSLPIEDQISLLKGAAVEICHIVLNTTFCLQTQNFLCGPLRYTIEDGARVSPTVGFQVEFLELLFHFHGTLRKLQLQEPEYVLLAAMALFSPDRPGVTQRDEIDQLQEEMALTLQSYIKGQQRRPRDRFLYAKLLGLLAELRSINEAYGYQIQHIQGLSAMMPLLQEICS
On the technique in general: qHTS replaces the single test concentration by a dilution series.

Test [5] in a line: qHTS assay to identify small molecule antagonists of the estrogen related receptor signaling pathway with the pleiotropic PPARgamma coactivator (PGC) from Tox21 10K library - cell viability counter screen (AID 1224840; active means well fitted cell-killing curve with a large enough effect in the repeat runs, not every such curve was filed as active; further: nearly all actives have a fitted effect of over 40% in size). The method, boiled down: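 PGC/ERR cells were seeded at 2,000 cells/well and left 6 hours at 37 C/5% CO2 before pin-tool addition of compounds in DMSO. After 17.5 hours at 37 C, CellTiter-Fluor was added and fluorescence read 30 minutes later.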

Test [6] has as its target Thyrotropin receptor (Homo sapiens) (UniProt P16473). Description: qHTS assay to identify small molecule agonists of the thyroid stimulating hormone receptor (TSHR) signaling pathway (AID 1224843; calls by dose curve; further: nearly all actives have a fitted effect of over 45% in size). The gist of the method:
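TSHR-HEK293 cells in agonist mode, 30 min room-temperature step, then cAMP measured by competitive HTRF (cAMP-d2 with anti-cAMP cryptate) after 1 h at room temperature. Tested at 15 concentrations in triplicate.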

Test [7] is described as follows: qHTS assay to identify small molecule agonists of the hypoxia (HIF-1) signaling pathway - cell viability counter screen (AID 1224844; calls by dose curve; further: nearly all actives have a fitted effect of over 50% in size). The gist of the method:
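HRE-bla ME-180 cells in medium with 0.5% dialyzed FBS were preincubated 5 hrs at 37C, exposed to compounds for 17 hrs, then viability was read as CellTiter-Glo luminescence after 30 min at room temperature, in the reporter wells.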

A short description of test [8]: qHTS assay to identify small molecule agonists of H2AX (AID 1224845; active means well fitted activation curve with a large enough effect in the signal ratio in the repeat runs, not every such curve was filed as active; the % refers to the signal ratio). The method, boiled down:
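Wild-type CHO-K1 cells, plated overnight, exposed 3hr at 37C to 15 concentrations (0.76% DMSO final). Lysed, then HTRF anti-pH2AX (S139) cryptate and anti-H2AX-d2 antibodies, 24 hr room temperature; 665/620 nm emission read.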

A short description of test [9]: qHTS assay to identify small molecule agonists of the hypoxia (HIF-1) signaling pathway (AID 1224846; active means well fitted activation curve with a large enough effect in the signal ratio in the repeat runs, not every such curve was filed as active; the % refers to the signal ratio). The gist of the method:
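HRE-bla ME-180 cells (beta-lactamase reporter under hypoxia response element) were plated at 2,000 cells/well in medium with 0.5% dialyzed FBS, rested 5 hrs, then given compounds in DMSO for 17 hrs at 37C, 5% CO2. Reporter induction was read with CCF4-AM FRET substrate.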

Test [10] in a line: A CellTox Green Cytotoxicity Assay to monitor cytotoxicity in HEK293 cells - 0 hour (AID 1224869). Further: nearly all actives have a fitted effect of over 50% in size. The gist of the method:
(§1)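 HEK293 cells premixed with CellTox Green dye were seeded at 600 cells/well and left 5 h at 37 C/5% CO2 before pin transfer of 23 nL compound in DMSO. Fluorescence from dye bound to dead-cell DNA was read during 40 h treatment.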

The nature of test [11]: A CellTox Green Cytotoxicity Assay to monitor cytotoxicity in HEK293 cells - 40 hour (AID 1224871). Further: nearly all actives have a fitted effect of over 45% in size. The method, boiled down: as §1
Test [12] addresses Nuclear receptor subfamily 1 group I member 3 (Homo sapiens) (UniProt Q14994). The experiment in a line: qHTS assay to identify small molecule agonists of the constitutive androstane receptor (CAR) signaling pathway (AID 1224839). Further: nearly all actives have a fitted effect of over 15% in size. The method, boiled down:
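Compounds tested at 15 concentrations on HepG2 cells stably harbouring hCAR and CYP2B6-2.2kb reporter constructs, co-treated with PK11195 (0.75 uM final), 24 h at 37 C; luminescent reporter signal quantified.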

Test [13] is described as follows: qHTS assay to identify small molecule agonists of the estrogen related receptor signaling pathway with the pleiotropic PPARgamma coactivator (PGC) from Tox21 10K library (AID 1224842). Further: nearly all actives have a fitted effect of over 15% in size. The gist of the method:
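PGC/ERR reporter cell line, 2,000 cells per well, incubated 6 h at 37 C before 23 nL compound in DMSO was added. After 18 h at 37 C, One-Glo luminescence read following 30 min at room temperature.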

Test [14] in a line: qHTS assay to identify small molecule antagonists of the estrogen related receptor (ERR) signaling pathway from Tox21 library (AID 1224848). Further: nearly all actives have a fitted effect of over 50% in size. The method, boiled down:
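ERR reporter cell line (from NTP) seeded 2,000 cells/well, rested 6 h at 37 C/5% CO2, then pin-dosed with compounds in DMSO. After 18 h at 37 C, ONE-Glo added; luminescence read after 30 min at room temperature.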

Test [15] is described as follows: qHTS assay to identify small molecule agonists of the estrogen related receptor (ERR) signaling pathway from Tox21 library (AID 1224849; calls by dose curve; further: nearly all actives have a fitted effect of over 15% in size). The following applies: ERR reporter cell line, ONE-Glo luciferase, 18 h; at 92.4 µM (top of the series) unless noted. The gist of the method:
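ERR reporter cell line (NTP) seeded, rested 6 h at 37 C/5% CO2, then pinned with Tox21 compounds in DMSO. After 18 h at 37 C, ONE-Glo luciferase luminescence was read following 30 min at room temperature.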

A short description of test [16]: qHTS RealTime-Glo MT Cell Viability Assay in HepG2 cells - 24 hour (AID 1224867). Further: nearly all actives have a fitted effect of over 50% in size. The gist of the method: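 Tox21 10K library screened in qHTS format on HepG2 cells carrying RealTime-Glo reagents. Compounds were added after a 5 h preincubation, and the luminescent signal from continuous culture was measured repeatedly during 40 h treatment.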
Test [17] is described as follows: qHTS RealTime-Glo MT Cell Viability Assay in HEK293 cells - 32 hour (AID 1224868). Further: nearly all actives have a fitted effect of over 50% in size. Further: potency means the concentration at half of the fitted maximal effect. On activity change, negative = cytotoxic: top concentration of the series differs between compounds. The method, boiled down:
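Luminescence generated by NanoLuc from substrate produced by living HEK293 cells served as the viability signal. Each value reflects the reading at its stated time point during continuous 40 h compound exposure at 37 C.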

Test [18] can be described thus: qHTS RealTime-Glo MT Cell Viability Assay in HepG2 cells - 40 hour (AID 1224870). Further: nearly all actives have a fitted effect of over 50% in size. The gist of the method: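 HepG2 cells (600/well) mixed with RealTime-Glo MT reagent, settled 5 h at 37 C/5% CO2 before compound addition. Nonlytic NanoLuc luminescence from viable-cell prosubstrate reduction read repeatedly during 40 h treatment at 37 C.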
Test [19] is described as follows: qHTS assay to identify small molecule agonists of H2AX - cell viability counter screen (AID 1224847; calls by dose curve; further: top concentration of the series differs between compounds; nearly all actives have a fitted effect of over 30% in size). The gist of the method:
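Compounds tested at 15 concentrations were incubated 3 hr at 37C with wild-type CHO-K1 cells; cellular ATP-based luminescence (CellTiter-Glo) indicated viability.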

Unmarked numbers belong to inactive results. Results filed as inconclusive are left out. Activity calls are given as the source filed them. Unless noted, the call rests on the fitted dose curve; in most records, active means well fitted curve in the direction sought with a large enough effect in the repeat runs; inconclusive means weak or mixed curves; inactive means no such curve, though single readings can be large; an effect the other way counts as inactive or inconclusive.
On the % scale 0 is the no-effect control and ±100 the full control effect.

Chain of Luciferin 4-monooxygenase (Photinus pyralis) (P08659 whole entry, looked up): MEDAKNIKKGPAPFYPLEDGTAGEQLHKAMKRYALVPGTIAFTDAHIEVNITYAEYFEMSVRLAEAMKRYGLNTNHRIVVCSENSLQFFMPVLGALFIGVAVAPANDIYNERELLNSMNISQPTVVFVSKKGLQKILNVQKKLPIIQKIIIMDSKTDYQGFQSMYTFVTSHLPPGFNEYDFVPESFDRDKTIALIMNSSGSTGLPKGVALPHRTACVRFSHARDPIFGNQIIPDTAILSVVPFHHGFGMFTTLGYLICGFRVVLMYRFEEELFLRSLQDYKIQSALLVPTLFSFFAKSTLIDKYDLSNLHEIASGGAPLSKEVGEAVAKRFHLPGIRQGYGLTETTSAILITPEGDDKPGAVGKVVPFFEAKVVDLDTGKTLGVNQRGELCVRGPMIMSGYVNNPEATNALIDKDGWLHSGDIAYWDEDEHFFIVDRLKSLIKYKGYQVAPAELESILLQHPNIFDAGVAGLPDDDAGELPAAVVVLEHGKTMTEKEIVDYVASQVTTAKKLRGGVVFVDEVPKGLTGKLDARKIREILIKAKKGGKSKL
Chain of Thyrotropin receptor (Homo sapiens) (P16473 whole entry, looked up): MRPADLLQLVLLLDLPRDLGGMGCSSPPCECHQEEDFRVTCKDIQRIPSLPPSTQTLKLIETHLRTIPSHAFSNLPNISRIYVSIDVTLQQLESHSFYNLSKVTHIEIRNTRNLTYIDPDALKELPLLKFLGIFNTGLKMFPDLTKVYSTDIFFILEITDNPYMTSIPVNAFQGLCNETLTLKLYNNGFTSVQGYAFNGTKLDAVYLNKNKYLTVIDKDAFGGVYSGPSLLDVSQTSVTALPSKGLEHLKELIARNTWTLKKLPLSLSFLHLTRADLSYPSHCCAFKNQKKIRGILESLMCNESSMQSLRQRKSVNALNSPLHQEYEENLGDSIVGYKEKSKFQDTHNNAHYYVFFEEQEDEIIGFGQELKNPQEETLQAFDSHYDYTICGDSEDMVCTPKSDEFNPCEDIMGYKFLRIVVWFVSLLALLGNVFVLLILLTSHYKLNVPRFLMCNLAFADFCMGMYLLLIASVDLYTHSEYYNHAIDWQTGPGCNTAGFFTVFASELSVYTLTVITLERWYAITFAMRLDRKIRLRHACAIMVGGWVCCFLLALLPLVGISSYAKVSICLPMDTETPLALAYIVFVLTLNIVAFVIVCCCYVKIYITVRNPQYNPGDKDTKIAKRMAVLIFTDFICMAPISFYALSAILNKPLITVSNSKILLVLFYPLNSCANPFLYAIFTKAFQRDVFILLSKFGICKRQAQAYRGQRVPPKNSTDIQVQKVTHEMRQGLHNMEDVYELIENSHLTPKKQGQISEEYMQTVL

With `COCCOC(=O)C1=C(C)NC(C)=C(C(=O)OC(C)C)C1c1cccc([N+](=O)[O-])c1` (centres undefined), the Potency entry in test [1], in [2], in test [3], in test [6] and in [11] was “inactive” each time. Besides, the call in test [4], in test [5], in [7], in test [8], in test [9] and in [10] was inactive.

As to `COc1cc(C(=S)N2CCOCC2)cc(OC)c1OC`, the Potency entry in [1], in test [2], in test [3], in test [12], in test [14] and in [17] was “inactive” each time. Also, the Potency entry in [11] is “inactive”. Further, the outcome in [5], in test [13], in [7], in test [8], in test [9] and in test [16] was inactive. The molecule was classed as inactive in [10] and in [18]. In test [15], the activity change, positive = activation was -0.791% [at 42.5 µM].

`COCCOCCOCCOCCO`: the Potency entry in [1], in [2], in test [3], in test [12], in [19] and in test [17] was “inactive” throughout. Further, the Potency result in [11] is “inactive”. In addition, the molecule was classed as inactive in [5], in test [7], in test [8], in test [9], in test [16] and in test [10].

On to `O=Cc1ccc(Cl)c(Cl)c1`, for which the Potency entry in test [1], in test [2], in test [3], in test [6], in test [19] and in test [11] was “inactive” throughout. Besides, the molecule was called inactive in [5], in test [7], in test [9], in test [16], in test [10] and in test [18].

For `CCOc1cc([N+](=O)[O-])c(OCC)cc1N1CCOCC1`, the Potency entry in [1], in [2], in test [3], in test [6], in test [19] and in test [11] was “inactive” in each case. Besides, the outcome in test [5], in test [7], in test [8], in test [9], in test [10] and in test [18] was inactive. Also, in test [17], the Potency was 15.5 µM (active).

As for `CCOC(=O)[C@H](CCc1ccccc1)N[C@@H](C)C(=O)N1C(=O)N(C)C[C@H]1C(=O)O`, the Potency entry in [1], in test [2], in test [3], in [12], in test [6] and in [17] was “inactive” throughout. Besides, the Potency entry in [11] was “inactive”. In addition, the result in test [5], in test [7], in [8], in test [9], in [16] and in [10] was inactive. Moreover, the call in test [18] was inactive.

Regarding `Nc1cccc(O)c1`, the Potency result in test [1], in test [2], in [3], in test [17] and in test [11] was “inactive” throughout. Further, the molecule was called inactive in test [5], in [7], in test [8], in test [9], in test [16] and in test [10]. Besides, the molecule was classed as inactive in test [18].

Regarding `C=CCCCCCCCCCCCC`, the Potency entry in test [1], in test [2], in test [3], in test [12], in [6] and in test [19] was “inactive” throughout. For the same molecule, the Potency result in test [17] and in [11] was “inactive” each time. Moreover, the result in [5], in test [7], in test [8], in test [9] and in test [18] was inactive.

In the case of `NC(CO)C(=O)NNCc1ccc(O)c(O)c1O` (centres undefined), the Potency entry in test [1], in test [2], in test [3], in [19], in [14] and in test [17] was “inactive” in each case. Also, the Potency result in test [11] was “inactive”. The outcome in test [5], in test [13], in test [7] and in test [16] was inactive. Further, the activity change, positive = activation in test [15] was 1.5% [at 42.5 µM].

Consider `N[C@@H](COP(=O)(O)O)C(=O)O`, for which the activity change, negative = inhibition in test [1] is 0.319% [at 23.6 µM]. For the same molecule, the viability change, negative = cytotoxic is 0.478% [at 19 µM] in [2] and 2.06% [at 19 µM] in test [5]. The activity change, negative = cytotoxicity is 10.4% [at 19 µM] in test [3], -1.64% [at 15.8 µM] in test [7], -1.2% [at 31.6 µM] in test [19] and 0.52% [at 15.8 µM] in test [16]. For the same molecule, the activation in test [6] is 7.34% [at 19 µM]. Also, the activation (H2AX phosphorylation) in test [8] is -3.89% [at 31.6 µM]. Moreover, the activity change, negative = cytotoxic in test [17] was 2.67% [at 15.8 µM]; in test [18], 1.81% [at 15.8 µM]. In addition, the cytotoxicity in test [10] was -3.53% [at 15.8 µM]. In [11], the cytotoxicity increase is -6.71% [at 15.8 µM].
